The results in this text go back to PubChem BioAssay AID588492 (Sanford-Burnham Center for Chemical Genomics, 2011).

Structures are written as SMILES. Among all 360,000 compounds or so, about 2,300 (0.64%) were called active. What follows is part of a selection rich in actives, with near analogues and random picks from the rest. Values without a mark were called inactive.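 How the source made its calls: active means compounds giving at least 50% protection of heart cells from peroxide-induced death in the single-dose screen, raw or plate-pattern-corrected value; inactive means the rest.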

This experiment in a line: cardioprotection against H2O2-induced cell death, primary screen, uHTS, H9c2 cells, ATPLite luminescence (AID 588492).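 Further: 0% = DMSO wells with peroxide and 100% = DMSO wells without peroxide.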 To be noted: H9c2 cardiomyocytes, H2O2 injury protection, 2 h, at 20 µM, stronger effect = higher value. For orientation: Cellular ATP, detected with luciferase, serves as a proxy for viable cell number.
Turning to `CC(C)c1cc(N=O)cc(C(C)C)c1O`, the protection from H2O2 cell death was -7%.
With `COC(=O)c1ccc(C(NC(=O)OCc2ccccc2)/C(C)=C/[C@@H](C)C(=O)NCc2ccc(OC)c(OC)c2)cc1` (some centres undefined) the figure was 52% (active); with `CCC1(CC)NC(=O)N(CC(=O)OCC(=O)Nc2ccc(C(F)(F)F)cc2)C1=O`, 4.8%; with `CCc1ccc(/C=N/NC(=O)c2nnn(-c3nonc3N)c2CN2CCc3ccccc32)cc1`, -2.2%.
With `CCN(CC(=O)NC(C)C)C(=O)CCNC(=O)c1ccc(Cl)cc1` the figure was -0.7%.
For `CCOC(=O)c1ccc(N/C(=N/S(=O)(=O)c2ccccc2)c2ccccc2)cc1`, the protection from H2O2 cell death is 1.3%.
As for `COc1ccc2[nH]c(=O)c(CN(CC3CCCO3)C(=O)Nc3ccccc3)cc2c1` (centres undefined), the protection from H2O2 cell death is 11.7%.
In the case of `CCOc1cc(NS(=O)(=O)c2ccc(OC)cc2)c(OCC)cc1NC(C)=O`, the protection from H2O2 cell death was -4%.
With `COC(=O)CN(c1cccc(C(C)=O)c1)S(C)(=O)=O` the figure was -1%.
For the molecule `CC(=O)c1ccc(-c2cnc3c(NC=O)cc(-c4cccc(NS(C)(=O)=O)c4)cn23)cc1`, the protection from H2O2 cell death is 64.4% (active).
With `O=C(CCCCO)c1ccc(O)c(Cl)c1`, the protection from H2O2 cell death was 15.5%.
Next, `CCCc1nc2ccccc2c(C(=O)OCc2nnc(-c3cc(OC)c(OC)c(OC)c3)o2)c1CC`: 64.8% (active); `C[C@@H]1Cn2cnc(C(=O)Nc3ccc(CNC(=O)OC(C)(C)C)cc3)c2C(=O)N1`: -12.9%; `N#Cc1ncc(C(F)(F)F)cc1Oc1cccnc1`: -0.3%.
Turning to `Cc1ccc(-c2ccc(/C=N/NC(=O)CN3CCOCC3)o2)cc1[N+](=O)[O-]`, the protection from H2O2 cell death was 7.6%.
Next, `COc1ccc(OC)c(Nc2nc(-c3ccc(O)c(O)c3)cs2)c1`: 52% (active); `O=C(COc1ccccc1O)NC1CCCC1`: -0.6%; `COC(=O)c1ccc(CSc2nnc(N)s2)o1`: -10.8%.
Take `Cc1ccc(NC(=O)Cn2cccc2C2=NC(c3ccccc3)CO2)c(C)c1` (centres undefined): the protection from H2O2 cell death was -6.9%.
As to `CC(=O)c1cccc(-c2cnc3c(NC=O)cc(-c4ccc(N(C)C)cc4)cn23)c1`, the protection from H2O2 cell death is 34.4%.
Take `Cc1ccc(-c2csc(NC(=O)Cn3[nH]c(=O)c4ccccc4c3=O)n2)cc1`: the protection from H2O2 cell death was 52% (active).
`Cc1cc2c(cc1S(=O)(=O)CCC(=O)NCc1ccccc1)OCC(=O)N2`: the protection from H2O2 cell death is 2.9%.
Next, `Cc1ccc(O)c(/C=N/NC(=O)COc2ccc3c(C)cc(=O)oc3c2)c1`: 38.5%; `O=C(CSc1ncn[nH]1)Nc1nc2c(F)c(F)c(F)cc2s1`: -1.5%; `CS(=O)(=O)N1CCc2nc(-c3ccccc3)sc2C1`: -1.4%.
With `COc1ccc(NC(=O)CN(C)C(=O)c2cc(C)oc2C)cc1` the figure was -3.2%; with `N#Cc1ccc(OCC(=O)Nc2nc(-c3ccccn3)cs2)cc1`, 69.2% (active); with `NC(=NC(=O)c1ccccc1)C1=C(O)CCC1=O`, -0.2%.
Next, `NC(=O)Cn1c(=O)oc2ccccc21`: 6.1%; `O=S(=O)(Nc1ccc2ccccc2c1)N1CCCCC1`: -4%.
As to `Cc1nc2c(OCc3ccc(Cl)cc3)cccn2c1N(C)Cc1cccs1`, the protection from H2O2 cell death was -9.7%.
Take `CC(=NNC(=S)N1CCCCCC1)c1ccccn1`: the protection from H2O2 cell death is -14.3%.
With `COc1cccc(-c2cnc3c(NC(C)=O)cc(-c4cccc(NC(C)=O)c4)cn23)c1` the figure was 41.9%.
Next, `COc1ccc(Cl)cc1NC(=O)CCS(=O)(=O)c1cc2c(cc1C)NC(=O)CO2`: 54.6% (active); `Cn1nnnc1-c1cc(Cl)cc(Cl)c1`: -2.9%; `CC1CCCCC1NC(=O)COc1ccc(C#N)cc1` (centres undefined): 7%.
For the molecule `Cc1ccc(NC(=O)C2CC2c2ccccc2)cc1` (centres undefined), the protection from H2O2 cell death is -6.9%.
With `Cc1ccc(S(=O)(=O)N2CCCC2C(=O)OCc2nc3sc(C)c(C)c3c(=O)[nH]2)cc1` (centres undefined) the figure was 34.2%.
For `O=C(Oc1cccc(N2C(=O)C3C4c5ccccc5C(c5ccccc54)C3C2=O)c1)c1ccco1` (centres undefined), the protection from H2O2 cell death was -6.6%.
With `COc1ccc(NC(=O)CCS(=O)(=O)c2cc3c(cc2Cl)NC(=O)CO3)cc1OC` the figure was 7.8%; with `O=C(Nc1cccc2cccnc12)c1ccc2sc([C@H]3C[C@H](O)[C@@H](CO)O3)nc2c1`, 76.9% (active).
With `C=CCn1c(Cn2nnc3ccccc32)nnc1SCC(=O)N/N=C/c1cc(Br)cc(OC)c1O` the figure was 9.5%.
Next, `Cc1nc(S(=O)(=O)c2ccc(Br)cc2)nc2c1CCC2`: -2.2%.
Consider `CCOC(=O)c1cnc2nc(SCc3ccccc3Cl)[nH]n2c1=O`, for which the protection from H2O2 cell death was -2.4%.
As to `CC(C)(C)OC(=O)C[C@@H]1C/C=C\C[C@@H](CC(=O)N[C@H](CO)Cc2ccccc2)C(=O)NCCOC1=O`, the protection from H2O2 cell death was 12.4%.
Next, `CCC(=O)Oc1cccc(C(=O)Nc2ccc(-c3nnc(-c4ccco4)o3)cc2)c1`: 77.3% (active); `COc1ccccc1OCCn1c(SCC(N)=O)nc2ccccc21`: 3.9%; `O=C(CNC(=O)c1ccc(Cl)cc1Cl)NCC(=O)Nc1ccccc1N1CCOCC1`: -2.6%.
With `COc1cccc(/C=C(/CC(=O)Nc2ccc(N3CCOCC3)cc2)c2nc3ccccc3s2)c1` the figure was -4.6%; with `c1ccc(CCc2ccccn2)cc1`, -1.9%; with `CCOc1cccc(-c2nn3c(-c4ccccn4)nnc3s2)c1`, 68% (active).
Take `Nc1scc(-c2ccncc2)c1Cl`: the protection from H2O2 cell death is -2.7%.
As for `CN(C)CCNc1ccc(-c2n[nH]c(=O)c3ccccc23)cc1[N+](=O)[O-]`, the protection from H2O2 cell death was 61.1% (active).
With `Cc1ccc(S(=O)(=O)N2CCC(C(=O)N[C@@H](C)C(=O)NCCc3ccccc3)CC2)cc1` the figure was 2%.
With `CCOc1cc(N2CCOCC2)c(OCC)cc1NC(=O)COC(=O)[C@H](Cc1c[nH]c2ccccc12)NC(C)=O` the figure was 10.2%; with `COc1ccc(OC)c(CN2C(=O)CCC2(C)C(=O)NC2CCCCCC2)c1` (centres undefined), 1.4%.
With `O=C(c1ccc(N2CCOCC2)c([N+](=O)[O-])c1)N1CCN(S(=O)(=O)c2cccs2)CC1` the figure was -4.8%; with `Cc1cccc(NC(=O)c2nc[nH]c2C(=O)NCC(=O)OCc2ccccc2)c1`, 86.4% (active).
In the case of `CCOC(=O)c1[nH]cnc1C(=O)NC1CCCCC1`, the protection from H2O2 cell death was 5.2%.
